{
  "source": "PubChem BioAssay AID686978",
  "about": "(National Center for Advancing Translational Sciences (NCATS), 2013)",
  "note": "Out of some 420,000 compounds screened, about 64,000 (15%) were called active. Not shown: some 27% with an inconclusive outcome. Calls follow the shape of the dose curve; as a rule, active = well fitted inhibition curve with a large enough effect; inconclusive = small, poorly fitted or top-dose-only effect; inactive = flat fitted curve, though single readings scatter. A selection follows. Entries that show only a call come without a potency. Potency is read from the fitted curve at half-maximal effect.",
  "data": [
    {"experiment": "qHTS for Inhibitors of human tyrosyl-DNA phosphodiesterase 1 (TDP1): qHTS in cells in absence of CPT; also: nearly all actives have a fitted effect of over 55% in size", "settings": "DT40 Tdp1-/- hTDP1 cells, no CPT, ATP luminescence, 48 h; activity change, negative = growth inhibition: at 46.2 µM (top of the series)", "source_text": "Human tyrosyl-DNA phosphodiesterase 1 (TDP1) is a novel repair gene, and we propose to use it as a new target for anticancer drug development. TDP1 is not an essential protein, but under treatment with topoisomerase I poison (camptothecin: CPT), TDP1 works as a critical factor for cell survival. To directly identify novel TDP1 inhibitors active in a cellular environment, we have knocked-out the Tdp1 gene in chicken DT40 cells (Tdp1-/-) and generated a complemented counterpart cells that contains a stable transfection of the human TDP1 gene (Tdp1-/-;hTDP1 cells). For the primary screen, Tdp1-/-;hTDP1 cells will be exposed to small molecules in the presence or absence of CPT, and their growth kinetics will be evaluated after 48 hours by measuring ATP activity. […] The hit compounds will then be evaluated in the presence or absence of CPT using Tdp1-/- cells. […] In tertiary assays, biochemical gel-based assays will be used to assess whether the hit compounds specifically target TDP1.\nTo this end, we have screened this cell line against the MLSMR in two primary screens. In one screen we add CPT and in the other we screen in the absence of CPT; this AID represents the screen where CPT was absent.\nNIH Chemical Genomics Center [NCGC]\nNIH Molecular Libraries Probe Centers Network [MLPCN]\nAssay Submitter (PI): Yves Pommier, NCI\nDT40-hTDP1 cells without 20 nM Camptothecin (add 20 microL of DMSO in 1 L of cell culture medium) were dispensed at 400 cells/5microL/well in tissue culture treated 1536-well white wall/solid bottom assay plates (Greiner Bio-One North America, NC, U.S.A.) using a Multidrop Combi 8 channel dispenser (Thermo Fisher, Waltham, MA, USA). 23 nL compounds and controls were transferred using the pin tool (Kalypsys, San Diego, CA, USA) to the assay plates. The assay plates were then incubated at 37 masculineC for a minimum 48 hr. Three microL of Cell Titer Glo solution was added to the plates and incubated at RT in dark for 30 min. Luminescence was read using ViewLux (Perkin Elmer) with 1 sec exposure slow speed, high gain and 2x binning.", "values": [
      {"smiles": "COCCNc1ccnc(-c2cccc(NS(C)(=O)=O)c2)n1", "Potency": "inactive"},
      {"smiles": "O=C1CCC(=O)N1CCOP1(=O)COc2ccccc2OC1", "Potency": "inactive"},
      {"smiles": "Cc1cc(C)nc(SCC(=O)N(C)C)n1", "Potency": "inactive"},
      {"smiles": "OCCCNC(c1ccccc1)c1ccc(O)cc1", "note": "(configuration not stated)", "Potency": "inactive"},
      {"smiles": "CCN(C(=O)COC(=O)c1c(NC(C)=O)sc(C)c1C)C1CCS(=O)(=O)C1", "note": "(configuration not stated)", "Potency": "inactive"},
      {"smiles": "COc1cc(OC)cc(C(=O)NCCc2csc3nc(-c4ccccc4F)nn23)c1", "Potency": "inactive"},
      {"smiles": "COc1cc(CO)ccc1OCC(=O)Nc1cccc2ccccc12", "Potency": "inactive"},
      {"smiles": "Cc1nn(-c2ccccc2)c2sc(C(=O)N(Cc3ccco3)C(C)C(=O)NC(C)(C)C)cc12", "note": "(configuration not stated)", "Potency": "14.6 µM (active)"},
      {"smiles": "S=c1[nH]c(-c2cccs2)cn1-c1ccccc1", "Potency": "inactive"},
      {"smiles": "CC(=O)Nc1ccc(N2C(=O)C3C4C=CC(CC4)C3C2=O)cc1", "note": "(configuration not stated)", "Potency": "inactive"},
      {"smiles": "CCc1ccc(C(=O)NN=C2CCCCCC2)s1", "Potency": "inactive"},
      {"smiles": "CCc1cccc(NC(=O)COC(=O)C2CCN(c3ccc(C(F)(F)F)cn3)CC2)c1", "Potency": "8.2 µM (active)"},
      {"smiles": "O=C1Cc2cc(S(=O)(=O)Nc3cccc(F)c3)ccc2N1", "Potency": "inactive"},
      {"smiles": "C/C(=N\\NC(=S)NC1CCCCC1)c1ccc(C)o1", "Potency": "23.1 µM (active)"},
      {"smiles": "Cc1nnc(SCC(=O)NCc2cccs2)[nH]c1=O", "Potency": "inactive"},
      {"smiles": "O=C(O)c1ccc(Nc2nc(-c3ccccc3)c3cc(Br)ccc3n2)cc1", "Potency": "inactive"},
      {"smiles": "S=c1[nH]nc(NCCc2ccccc2)s1", "Potency": "inactive"},
      {"smiles": "Cc1nnc(NC(=O)/C=C/c2ccco2)s1", "Potency": "inactive"},
      {"smiles": "N#CC(=C1CCCC1)c1nc(-c2ccc(Cl)cc2)cs1", "Potency": "inactive"},
      {"smiles": "Cc1ccc(S(=O)(=O)N2CCOCC2)cc1NC(=O)COC(=O)c1cnccn1", "Potency": "inactive"},
      {"smiles": "CCC(C)Nc1oc(-c2ccc(COc3ccc(Cl)cc3)o2)nc1C#N", "note": "(configuration not stated)", "Potency": "23.1 µM (active)"},
      {"smiles": "O=C(Nc1nccs1)C1CCCN1S(=O)(=O)c1cccc2cccnc12", "note": "(configuration not stated)", "Potency": "inactive"},
      {"smiles": "Cc1n[nH]c(C)c1S(=O)(=O)N1CCCC(C(=O)Nc2ccc(Br)cc2)C1", "note": "(configuration not stated)", "Potency": "16.4 µM (active)"},
      {"smiles": "Cc1ccc(-c2noc(CSc3nnnn3-c3ccccc3)n2)cc1", "Potency": "inactive"},
      {"smiles": "O=C(/C(=C/c1cccc(Cl)c1)c1nc2ccccc2[nH]1)c1ccccc1", "Potency": "23.1 µM (active)"},
      {"smiles": "C/C(=N\\NC(=O)C(N)=O)c1ccc2c(c1)OCCO2", "Potency": "inactive"},
      {"smiles": "CC(=O)c1c(C)[nH]c(C(=O)OCC(=O)Nc2c(C)cccc2C)c1C", "Potency": "13 µM (active)"},
      {"smiles": "CCN(C(=O)Cc1c(C(=O)O)n(CC)c2ccccc12)c1ccccc1C", "Potency": "inactive"},
      {"smiles": "CCO[C@H]1OC(C(=O)O)=C[C@@H](C2CCCCC2)[C@@H]1CCCO", "Potency": "inactive"},
      {"smiles": "COc1ccc(COC(=O)c2n[nH]c3ccccc23)cc1F", "Potency": "inactive"},
      {"smiles": "CCOc1ccc(CC(=O)NCCc2csc3nc(-c4ccccc4F)nn23)cc1", "Potency": "inactive"},
      {"smiles": "Cc1cnc(-n2ncc(C(=O)N3CCN(C(C)C)CC3)c2-c2ccco2)nc1-c1ccc(F)cc1", "Potency": "inactive"},
      {"smiles": "COc1ccc(C(=O)NCC2CCCCC2)cc1S(=O)(=O)N1CCCC1", "Potency": "inactive"},
      {"smiles": "CCC1(CC)NC(=O)N(Cc2nc3ccccc3s2)C1=O", "Potency": "inactive"},
      {"smiles": "CCn1c(SCC(=O)N2CCCC2=O)nc2ccccc21", "Potency": "inactive"},
      {"smiles": "COc1ccc(C(=O)NC(=O)CSc2nnc(-c3ccco3)n2-c2ccccc2)cc1", "Potency": "inactive"},
      {"smiles": "CCCn1c(NCc2ccc(N(CC)CC)cc2)nc2ccccc21", "Potency": "8.2 µM (active)"},
      {"smiles": "COc1ccc(S(=O)(=O)N(C)CC(=O)NCCCN2CCOCC2)cc1Cl", "Potency": "inactive"},
      {"smiles": "Cn1c(C(=O)OC(C(=O)NC2CCCCC2)c2ccccn2)cc2sccc21", "note": "(configuration not stated)", "Potency": "inactive"},
      {"smiles": "COc1cc(CN2CCC(C(N)=O)CC2)ccc1OCc1ccccc1", "Potency": "inactive"},
      {"smiles": "CCC(C)(C)c1ccc(OCC(=O)N(C)C)c(C(C)(C)CC)c1", "Potency": "18.4 µM (active)"},
      {"smiles": "Cc1cc(CO)nn1-c1ccc([N+](=O)[O-])cc1", "Potency": "inactive"},
      {"smiles": "Cc1cccc(C)c1-n1c(C)cc(/C=C2\\C(=O)NN(c3ccccc3)C2=O)c1C", "Potency": "inactive"},
      {"smiles": "CCCC(=O)Nc1cccc(-c2cn3ccsc3n2)c1", "Potency": "inactive"},
      {"smiles": "Cn1cc(S(=O)(=O)NC(c2ccccc2)c2ccccc2)c(=O)n(C)c1=O", "Potency": "inactive"},
      {"smiles": "O=S(=O)([N-]c1nc2ccccc2nc1-[n+]1ccc(Cc2ccccc2)cc1)c1ccc(Br)s1", "Potency": "14.6 µM (active)"},
      {"smiles": "CC(O)c1nc2c(c(=O)n(C)c(=O)n2C)n1C", "note": "(configuration not stated)", "Potency": "inactive"},
      {"smiles": "Cc1ccc(N/C=C/C(=O)c2ccccc2)cc1C", "Potency": "inactive"},
      {"smiles": "O=C(Cc1cccs1)NCc1cccc(C(F)(F)F)c1", "Potency": "inactive"},
      {"smiles": "O=c1[nH]snc1-c1c(Cl)cccc1Cl", "Potency": "inactive"},
      {"smiles": "Cc1ccnc(NC(=O)CCC(=O)N(CC(=O)NCCc2ccccc2)Cc2cccs2)c1", "Potency": "inactive"},
      {"smiles": "COc1cc(-c2nnc(NC(=O)C3=COCCO3)o2)cc(OC)c1OC", "Potency": "inactive"},
      {"smiles": "CCN(CC(=O)NCC(=O)Nc1cccc(C)c1C)Cc1ccccc1", "Potency": "inactive"},
      {"smiles": "CCCCC(=O)N/N=C(\\C)CC(=O)Nc1cc(Cl)ccc1OC", "Potency": "inactive"},
      {"smiles": "CCOC(=O)Cc1ccc(NC(=O)Nc2c[nH]c(=O)[nH]c2=O)cc1", "Potency": "inactive"},
      {"smiles": "CC(C)NC(=O)C1(C)CCCCCN1C(=O)c1ccc(-c2ccccc2)cc1", "note": "(configuration not stated)", "Potency": "9.2 µM (active)"},
      {"smiles": "COc1cccc(C(CC(=O)NCCN2CCOCC2)NS(=O)(=O)c2ccc(C)cc2)c1OC", "note": "(configuration not stated)", "Potency": "inactive"},
      {"smiles": "COc1ccc(NC(=O)CN2C(=O)C(c3ccccc3)=NC23CCCCCC3)cc1OC", "Potency": "18.4 µM (active)"},
      {"smiles": "O=C(O)c1ccc(Cn2c(=S)[nH]c3cc(Cl)ccc3c2=O)cc1", "Potency": "inactive"},
      {"smiles": "Cc1ccc(C(=O)Nc2nc(N)n(-c3ccccc3)n2)cc1", "Potency": "inactive"},
      {"smiles": "COc1ccc(N(CC(=O)NCC2CCCO2)C(=O)CCC(=O)Nc2nccs2)c(OC)c1", "note": "(configuration not stated)", "Potency": "inactive"},
      {"smiles": "O=C(COc1ccc(Cl)cc1)NC(=S)Nc1ccccc1N1CCOCC1", "Potency": "inactive"},
      {"smiles": "O=C(NCCCc1ccccc1)c1cc(COc2c(F)cccc2F)on1", "Potency": "inactive"},
      {"smiles": "CN(CC1CCCO1)S(=O)(=O)c1ccc(C(=O)Nc2ccc([N+](=O)[O-])cc2)cc1", "note": "(configuration not stated)", "Potency": "5.8 µM (active)"},
      {"smiles": "CCN(CC)CCCC(C)n1c2nc(=O)[nH]c(=O)c-2nc2cc(Cl)ccc21", "note": "(configuration not stated)", "Potency": "8.2 µM (active)"},
      {"smiles": "CC1CCN(c2ccc3c(c2)S(=O)(=O)c2cc(C(=O)O)ccc2C3=O)CC1", "Potency": "inactive"},
      {"smiles": "Cn1cc([N+](=O)[O-])c(C(=O)Nc2cnn(Cc3ccc(F)cc3)c2)n1", "Potency": "inactive"}
    ]}
  ]
}
